A number with no mark means an inactive call.

In the assay the test system is Vero E6 infected with SARS-CoV-2. The experiment in a line: inhibition of SARS-CoV-2 cytopathic effect; higher = more antiviral protection, active = above 15. The conditions noted are these: 1 nM; 48 h. A general note: Damage to the host cells serves as the signal in cytopathic effect assays.
Regarding `COc1ccc2c(C(=S)N(C)CC(=O)O)cccc2c1C(F)(F)F` [tolrestat], the “inhibition of SARS-CoV-2 cytopathic effect” value (shortened to “inhibition”) is 0.38%.
Take `NC(=O)c1cccc2cn(-c3ccc([C@@H]4CCCNC4)cc3)nc12` [niraparib]: the “inhibition” value is -0.28%.
With `N#CN=C(NCCCCCCOc1ccc(Cl)cc1)Nc1ccncc1` the figure was 0.77%.
On to `Oc1ccc(Cl)c2cccnc12` [cloxyquin], for which the “inhibition” value was 1.22%.
With `CS(=O)(=O)N(Cc1ccco1)C[C@@H](O)Cn1c2ccccc2c2ccccc21` the figure was 3.16%; with `CN=c1nc(-c2ccccc2)n(-c2ccccc2)s1`, 1.73%; with `CCc1cc(-c2[nH]nc(C)c2-c2ccc3c(c2)OCCO3)c(O)cc1O`, -2.8%.
With `CC(=O)Oc1c(C)cc(OCC(O)CNC(C)C)c(C)c1C` (centres undefined) [metipranolol] the figure was -0.83%.
The same measure for `O=C1c2ccccc2-n2c1nc1ccccc1c2=O` [tryptanthrin]: 3.12%.
`Cn1cnnc1Sc1c([N+](=O)[O-])ncn1C`: the “inhibition” value is 3.11%.
The same measure for `O=C(NCc1ccc(F)cc1)N1CCN2C(=O)OC(c3ccccc3)(c3ccccc3)[C@@H]2C1` (racemic): 1.17%; for `CCc1cncnc1N1CCN(Cc2nc3cc(C(F)(F)F)ccc3[nH]2)CC1`: 1.34%.
With `COc1ccc(CCN)cc1OC` [homoveratrylamine] the figure was 0.49%; with `COc1nccnc1NS(=O)(=O)c1ccc(N)cc1` [sulfametopyrazine], -1.43%.
With `CN(C)C(=O)C(=O)c1cn(C)c2cc(Cl)c(C(=O)N3CCC(Cc4ccc(F)cc4)CC3)cc12` the figure was 2.15%.
On to `CC#C[C@]1(O)CC[C@H]2[C@@H]3CCC4=CC(=O)CCC4=C3[C@@H](c3ccc(N(C)C)cc3)C[C@@]21C` [mifepristone], for which the “inhibition” value is -1.56%.
The same measure for `CCCc1c(OCCCCc2nnn[nH]2)ccc(C(C)=O)c1O` [tomelukast]: -8.82%; for `C[C@H](O)[C@H](O)[C@H]1CNc2nc(N)[nH]c(=O)c2N1` [sapropterin]: -2.03%; for `Cc1cc(C)n(-c2cccc([C@H](CC(=O)O)CN3CC[C@@H](CCc4ccc5c(n4)NCCC5)C3)c2)n1` [integrin-antagonist-1]: 6.72%.
With `CCCNCCc1ccc(NS(=O)(=O)c2ccc(OC(F)(F)F)cc2)cc1` the figure was 2.87%; with `CCc1nc(-c2cccc(C)c2)c(-c2ccnc(NC(=O)c3ccccc3)c2)s1`, 1.89%.
The same measure for `CC(C)(C)CC(=O)Nc1c(F)cc(C(=O)/N=c2\sccn2COP(=O)(O)O)cc1F`: 0.06%.
With `CC[N+](CC)(CC(=O)Nc1c(C)cccc1C)Cc1ccccc1` [denatonium-benzoate], the “inhibition” value was -0.9%.
The same measure for `CNCc1ccc(C)c(NC(=O)c2ccc(Nc3nc(-c4ccccc4)c4ccccc4n3)cc2)c1`: -4.56%; for `CC(CCc1ccccc1)NCC(O)c1ccc(O)c(C(N)=O)c1` (centres undefined) [labetalol]: -0.33%.
On to `CC(C)c1cc(C(C)C)c(CC(=O)NS(=O)(=O)Oc2c(C(C)C)cccc2C(C)C)c(C(C)C)c1` [avasimibe], for which the “inhibition” value is -2.41%.
With `CC(C)(C)NCC(O)c1cc(Cl)c(N)c(Cl)c1` (centres undefined) [clenbuterol], the “inhibition” value is -0.45%.
The same measure for `O=C(O)c1ccc(N2C(=O)/C(=C/c3ccc(-c4ccc([N+](=O)[O-])cc4)o3)C=C2c2ccccc2)cc1`: -2.98%; for `CCc1cnn2c(NCc3ccc[n+]([O-])c3)cc(N3CCCC[C@H]3CCO)nc12` [dinaciclib]: 1.49%.
The same measure for `CC(C)[C@H]1C(=O)N[C@@H](CCCNC(=N)N)C(=O)NCC(=O)N[C@@H](CC(=O)O)C(=O)N[C@H](Cc2ccccc2)C(=O)N1C` [cilengitide]: -2.16%.
The same measure for `N[C@@H](Cc1ccc(Cl)cc1)C(=O)O` (racemic) [fenclonine-(+/-)]: 1.09%.
For `CC1=C(C(=O)O)N2C(=O)[C@@H](NC(=O)[C@H](N)c3ccccc3)[C@H]2SC1` [cephalexin], the “inhibition” value is 2.47%.
With `CCOC(CN1CCN(CC(C)C(=O)c2ccccc2)CC1)c1ccccc1` (centres undefined) [eprazinone] the figure was -5.33%.
The same measure for `O=C(c1ccc(F)cc1)N1CCC[C@H](c2nc(-c3ccc(F)cc3)no2)C1`: -1.67%; for `O=C(NCCN1CCOCC1)c1ccc(Cl)cc1` [moclobemide]: 1.23%.
The same measure for `C[C@H](N[C@@H](CCc1ccccc1)C(=O)O)C(=O)N1CCC[C@H]1C(=O)O` [enalaprilat]: -0.58%; for `CCN(CC)CCOc1ccccc1C(=O)CCc1ccccc1` [etafenone]: 1.2%; for `COc1ccc(Cl)c(Nc2nc3ccccc3nc2NS(=O)(=O)c2cccc(NC(=O)C(C)(C)N)c2)c1` [pilaralisib]: 0.3%.
Turning to `COc1ccc2c(c1)[C@]13CCCC[C@@H]1[C@H](C2)N(C)CC3` [dextromethorphan], the “inhibition” value was 0.17%.

The values above are taken from the supplement of paper PMC13380429.
